Measured values: the supplement of paper PMC3334620
In all, about 33,000 sequences were measured (“E-score (-0.5 to 0.5)”: median about -0.035, highest 2% from about 0.35 on). For the sample, the highest values were picked, then their nearest neighbours and some sequences at random.

target: T1, Pdr3 (UniProt P33200); assay: PBM E-score (8-mer binding enrichment) (E-score (-0.5 to 0.5)); higher = stronger / more preferred TF binding; details: protein concentration: 200 nM; construct: GST-full length
T1 sequence: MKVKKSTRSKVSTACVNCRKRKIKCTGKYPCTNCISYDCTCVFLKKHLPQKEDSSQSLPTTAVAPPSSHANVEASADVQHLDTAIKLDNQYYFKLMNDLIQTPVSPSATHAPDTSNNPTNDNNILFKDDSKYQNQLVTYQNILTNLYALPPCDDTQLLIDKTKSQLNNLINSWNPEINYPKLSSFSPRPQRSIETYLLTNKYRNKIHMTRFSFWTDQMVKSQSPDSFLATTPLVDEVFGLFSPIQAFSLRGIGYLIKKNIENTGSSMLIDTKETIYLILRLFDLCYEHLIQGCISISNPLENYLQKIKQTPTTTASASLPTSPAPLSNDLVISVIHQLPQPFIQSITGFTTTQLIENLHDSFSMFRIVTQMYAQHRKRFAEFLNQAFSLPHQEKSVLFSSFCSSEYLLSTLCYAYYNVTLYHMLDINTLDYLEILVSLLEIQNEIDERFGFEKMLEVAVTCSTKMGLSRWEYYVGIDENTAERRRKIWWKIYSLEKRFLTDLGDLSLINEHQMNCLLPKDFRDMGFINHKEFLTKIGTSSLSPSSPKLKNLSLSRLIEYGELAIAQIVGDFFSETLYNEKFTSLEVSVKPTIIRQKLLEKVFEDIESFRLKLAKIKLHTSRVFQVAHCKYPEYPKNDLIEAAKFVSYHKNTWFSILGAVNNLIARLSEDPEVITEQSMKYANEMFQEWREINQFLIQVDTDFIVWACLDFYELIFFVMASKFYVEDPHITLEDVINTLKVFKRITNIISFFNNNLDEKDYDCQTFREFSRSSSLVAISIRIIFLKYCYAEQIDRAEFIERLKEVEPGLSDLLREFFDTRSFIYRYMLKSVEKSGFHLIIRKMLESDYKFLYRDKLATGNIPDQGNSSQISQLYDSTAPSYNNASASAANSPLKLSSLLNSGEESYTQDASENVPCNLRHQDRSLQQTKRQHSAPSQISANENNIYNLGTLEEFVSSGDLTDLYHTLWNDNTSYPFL
Summary of the method: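 For each ungapped eight-base word taken together with its reverse complement, the Universal PBM Analysis Suite assigned an E-score. Binding data came from GST-tagged yeast transcription factors, applied at about 100-200 nM, on universal all-10-mer Agilent arrays made double-stranded by primer extension. Fluorescent anti-GST marked bound protein, and scans were normalised with masliner.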

For AAGTGGAA, which “PBM E-score” value is on record?
Its value is -0.0995.

How did the “PBM E-score” value turn out when ATCGCCGG was run?
The value was 0.373.

With AGCGAAGG as the sequence, how does the “PBM E-score” value read?
Its value is -0.0572.

For ACGTGGAG, which “PBM E-score” value is on record?
Its value is -0.132.

Which “PBM E-score” value does the source give for CTAGGTGC here?
The value was -0.121.

Which “PBM E-score” value does the source give for GGTCCGGA here?
The value was 0.413.

For AAATTCAT, which “PBM E-score” value is on record?
Its value is -0.0189.

CGGAAAAC was tested. Which “PBM E-score” value did it give?
Its value is 0.375.

How did the “PBM E-score” value turn out when ACTCCGAT was run?
The value was 0.203.

With ACATGCGT as the sequence, how does the “PBM E-score” value read?
The value was -0.265.

CGTACCAC was tested. Which “PBM E-score” value did it give?
Its value is -0.102.

For GTCGGAGA, which “PBM E-score” value is on record?
The value was 0.173.

ATTCCGGG was tested. Which “PBM E-score” value did it give?
Its value is 0.458.

AAGCGGAG was tested. Which “PBM E-score” value did it give?
Its value is 0.0882.

With CGGGTTCC as the sequence, how does the “PBM E-score” value read?
Its value is 0.414.

How did the “PBM E-score” value turn out when AGCACCAA was run?
Its value is -0.0317.

Which “PBM E-score” value does the source give for TAAACGTA here?
The value was -0.137.

CCGGCCGA was tested. Which “PBM E-score” value did it give?
The value was 0.372.

With GACCAATA as the sequence, how does the “PBM E-score” value read?
The value was -0.0553.

For CGGAATTA, which “PBM E-score” value is on record?
The value was 0.43.

For CGCGGGGC, which “PBM E-score” value is on record?
The value was 0.304.

How did the “PBM E-score” value turn out when ACATATTA was run?
Its value is -0.0563.

CGCCCGCG was tested. Which “PBM E-score” value did it give?
Its value is 0.314.

With ACTTAACC as the sequence, how does the “PBM E-score” value read?
Its value is -0.166.

For CGTTCCGA, which “PBM E-score” value is on record?
Its value is 0.455.

For AGTGCAAC, which “PBM E-score” value is on record?
The value was -0.107.

How did the “PBM E-score” value turn out when ATTGCGGA was run?
The value was 0.328.

How did the “PBM E-score” value turn out when ACCGGCGG was run?
The value was 0.256.

For CCGATCCC, which “PBM E-score” value is on record?
The value was 0.175.

How did the “PBM E-score” value turn out when ATCCCGCG was run?
Its value is 0.465.

CGTGCGGA was tested. Which “PBM E-score” value did it give?
The value was 0.177.

With GTCCCGCA as the sequence, how does the “PBM E-score” value read?
Its value is 0.229.

Which “PBM E-score” value does the source give for CCCACGGA here?
Its value is 0.424.

CCCGCGTC was tested. Which “PBM E-score” value did it give?
The value was 0.236.

GATCCCGA was tested. Which “PBM E-score” value did it give?
The value was 0.317.

For AGGCGGAG, which “PBM E-score” value is on record?
Its value is 0.174.

AAGAGCCC was tested. Which “PBM E-score” value did it give?
Its value is -0.00683.

Which “PBM E-score” value does the source give for CCGGCCGC here?
Its value is 0.317.

With GACACGGC as the sequence, how does the “PBM E-score” value read?
Its value is 0.171.

CGTGCTAG was tested. Which “PBM E-score” value did it give?
Its value is -0.276.

With AGTTGGTA as the sequence, how does the “PBM E-score” value read?
The value was -0.111.

With ACCGGAGT as the sequence, how does the “PBM E-score” value read?
Its value is 0.234.

With GTCGCGAC as the sequence, how does the “PBM E-score” value read?
Its value is 0.38.

ACCGGACG was tested. Which “PBM E-score” value did it give?
The value was 0.311.

Which “PBM E-score” value does the source give for GAATCAGC here?
Its value is -0.124.

For GCCCGGGC, which “PBM E-score” value is on record?
Its value is 0.427.

CCAGACCG was tested. Which “PBM E-score” value did it give?
Its value is 0.0829.

For CTACCGAA, which “PBM E-score” value is on record?
Its value is -0.0817.

Which “PBM E-score” value does the source give for CTGTTGAC here?
The value was -0.162.

For CATTTGTA, which “PBM E-score” value is on record?
The value was -0.0519.

For GCTATTCA, which “PBM E-score” value is on record?
Its value is 0.0956.

With TCAGGAAA as the sequence, how does the “PBM E-score” value read?
Its value is -0.128.

For GTCAGTAA, which “PBM E-score” value is on record?
The value was -0.145.

For AGAAAATA, which “PBM E-score” value is on record?
The value was 0.0181.

How did the “PBM E-score” value turn out when CCCGCAGA was run?
Its value is 0.235.

For CTTCAGGC, which “PBM E-score” value is on record?
Its value is -0.224.

Which “PBM E-score” value does the source give for GAACCGGA here?
Its value is 0.416.

How did the “PBM E-score” value turn out when CCGGAATC was run?
The value was 0.471.

How did the “PBM E-score” value turn out when CCCCCCAG was run?
Its value is -0.372.

With TCCGCGCA as the sequence, how does the “PBM E-score” value read?
The value was 0.397.

With AGCTGTCC as the sequence, how does the “PBM E-score” value read?
The value was -0.116.

For AAGCAGCG, which “PBM E-score” value is on record?
Its value is 0.017.

For ACCTCAAG, which “PBM E-score” value is on record?
The value was -0.0979.

ATGCTCTA was tested. Which “PBM E-score” value did it give?
The value was -0.211.

ATTCCGTA was tested. Which “PBM E-score” value did it give?
Its value is 0.417.

For TAACACGA, which “PBM E-score” value is on record?
The value was 0.0333.

For CCTCCGAA, which “PBM E-score” value is on record?
Its value is 0.152.

Which “PBM E-score” value does the source give for GGGAAACC here?
Its value is 0.149.

With CAGCCGGC as the sequence, how does the “PBM E-score” value read?
Its value is 0.324.

CACCGCTC was tested. Which “PBM E-score” value did it give?
Its value is 0.0532.

Which “PBM E-score” value does the source give for AACGGGAA here?
Its value is 0.354.

For CGCTGGAC, which “PBM E-score” value is on record?
The value was -0.075.

With ACCGGACA as the sequence, how does the “PBM E-score” value read?
The value was 0.206.

For ACCGCGAT, which “PBM E-score” value is on record?
The value was 0.177.

With CCTGGGAA as the sequence, how does the “PBM E-score” value read?
Its value is -0.0887.

TACCGATA was tested. Which “PBM E-score” value did it give?
Its value is 0.0617.

For GTCCTCTA, which “PBM E-score” value is on record?
Its value is -0.222.

Which “PBM E-score” value does the source give for CGCGCGCC here?
Its value is 0.241.

How did the “PBM E-score” value turn out when CCGAACAG was run?
The value was 0.0662.

GTCCGGAA was tested. Which “PBM E-score” value did it give?
The value was 0.457.

How did the “PBM E-score” value turn out when GCGCGGAC was run?
Its value is 0.305.

With ATCCGGAC as the sequence, how does the “PBM E-score” value read?
The value was 0.355.

Which “PBM E-score” value does the source give for GCCCTAAA here?
Its value is -0.219.

AGATCCCT was tested. Which “PBM E-score” value did it give?
The value was -0.142.

For CCCGGGGA, which “PBM E-score” value is on record?
Its value is 0.414.

For CGATCCGA, which “PBM E-score” value is on record?
Its value is 0.326.
